The record followed here is PubChem BioAssay AID624330 (Southern Research Specialized Biocontainment Screening …, 2012).

Screen size: about 340,000 compounds; about 2,100 (0.62%) were called active. These entries were drawn from the full list. Results with a measured potency or affinity are listed apart. A number with no mark means an inactive call.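 Rule for the calls: active = first-screen hits whose inhibition reached a set limit at any dose in the follow-up dose series; inconclusive = inhibition above the set first-screen limit but never retested; inactive = the rest.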

One may read the inhibition as the relative decrease from the control value, in per cent.

For the experiment, the target named is Rac GTPase-activating protein 1 (Homo sapiens) (UniProt Q9H0H5). In words: MgcRacGAP GTPase-activating activity inhibitors, confirmation, biochemical, ADP Hunter fluorescence, primary and confirmatory (AID 624330).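 Note: fluorescence reports GDP produced by GAP-driven GTP hydrolysis.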 The following applies: MgcRacGAP-stimulated Rac1 GTP hydrolysis, at 30 µM, active compounds read high, GST-tagged Rac1 F28L mutant substrate.
Sequence of Rac GTPase-activating protein 1 (Homo sapiens) (Q9H0H5 whole entry, looked up): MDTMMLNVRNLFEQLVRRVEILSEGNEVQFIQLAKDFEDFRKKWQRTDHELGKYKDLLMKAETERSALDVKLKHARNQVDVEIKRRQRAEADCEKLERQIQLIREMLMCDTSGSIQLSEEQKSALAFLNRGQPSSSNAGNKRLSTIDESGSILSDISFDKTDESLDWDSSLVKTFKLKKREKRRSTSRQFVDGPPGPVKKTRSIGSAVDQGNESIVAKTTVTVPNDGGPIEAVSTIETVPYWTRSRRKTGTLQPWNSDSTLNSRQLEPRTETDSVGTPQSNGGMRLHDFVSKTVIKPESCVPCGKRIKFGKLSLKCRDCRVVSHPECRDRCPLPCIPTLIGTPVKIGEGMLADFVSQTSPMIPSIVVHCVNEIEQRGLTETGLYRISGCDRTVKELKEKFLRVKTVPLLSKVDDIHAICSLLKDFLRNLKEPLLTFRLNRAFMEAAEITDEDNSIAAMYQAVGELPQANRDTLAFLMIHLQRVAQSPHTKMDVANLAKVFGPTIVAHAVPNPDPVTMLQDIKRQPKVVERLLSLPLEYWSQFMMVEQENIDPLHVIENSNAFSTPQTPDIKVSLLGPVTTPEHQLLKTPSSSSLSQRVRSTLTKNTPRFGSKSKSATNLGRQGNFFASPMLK
`CCn1nc(C)c(NC(=O)CSc2nnc(-c3ccco3)n2C)c1C`: the inhibition is 5.76%.
As for `Cc1nn(CCCC(=O)Nc2cnn(Cc3ccc(F)cc3)c2)c(C)c1[N+](=O)[O-]`, the inhibition is -3.65%.
Regarding `COc1cc(OC)cc(C(=O)N2CCCC(Nc3ccc(F)cc3)C2)c1` (centres undefined), the inhibition is 3.07%.
For `Cc1ccc(NC2CCCN(C(=O)c3ccc(C)c(N4CCNC4=O)c3)C2)cc1C` (centres undefined) the value was 15.1%; for `O=C(c1cccc(N2CCNC2=O)c1)N1CCCC(Nc2cccc(F)c2)C1` (centres undefined), -0.6%.
As to `Cc1ccc(C(=O)N2CCCC(Nc3cccc(F)c3)C2)cc1N1CCNC1=O` (centres undefined), the inhibition was 7.34%.
The same measure for `CC(C)c1ccc(NC2CCCN(C(=O)c3cccc(N4CCNC4=O)c3)C2)cc1` (centres undefined): 9.26%.
The same measure for `COc1cccc(C(=O)N2CCCC(Nc3ccc(C)c(C)c3)C2)c1` (centres undefined): 16.7%.
With `CC(C)CNc1nc(N)c([N+](=O)[O-])c(NC2CCCCC2)n1`, the inhibition was 9.84%.
For `CCc1nn2c(=O)cc(CSCC(=O)Nc3ccccc3Cl)nc2s1`, the inhibition was 10.2%.
Consider `Cc1ccc(CN2CCN(Cc3ccc(OC(C)C)cc3)CC2CCO)o1` (centres undefined), for which the inhibition is 8.44%.
`Cc1cccnc1NC(=O)CCCNC(=O)c1ccc(Cl)cc1`: the inhibition is 5.51%.
`Nc1ccc(CCc2ccccn2)cc1`: the inhibition was -1.15%.
With `Oc1cccc(CCc2ccccn2)c1`, the inhibition was -0.46%.
Consider `COCCNC(=O)COc1ccc(Oc2ccccc2)cc1`, for which the inhibition was 8.68%.
For `O=C(COc1ccc(Cl)cc1)OCC(=O)N1CCCCCC1` the value was 11.4%; for `O=C(COC(=O)COc1ccccc1)NCc1ccco1`, 5.42%; for `COc1ccc(OCC(=O)OCC(=O)NCc2ccco2)cc1`, 5.26%.
As for `COCCNC(=O)COc1cccc(Oc2ccccc2)c1`, the inhibition was 12.7%.
In the case of `O=C(COc1ccc(Cl)cc1)OCC(=O)N1CCCC1`, the inhibition was 8.63%.
For `Cc1ccc(CNC(=O)C2CCC(CNS(=O)(=O)c3cccs3)CC2)cc1` (centres undefined), the inhibition was 5.1%.
For `Cc1cccc(NC(=O)CNC(=O)c2ccc(-n3cncn3)c([N+](=O)[O-])c2)c1C`, the inhibition was 0.04%.
For the compound `Cc1cc(OC(C)C(=O)NCc2cccnc2)c2c(C)cc(=O)oc2c1` (centres undefined), the inhibition is 3.28%.
In the case of `CC(NS(=O)(=O)c1ccc2c(c1)C(C)(C)C(=O)N2C)c1ccccc1` (centres undefined), the inhibition is 3.16%.
For `N/C(=N\c1nc2c(c(=O)[nH]1)CCC2)Nc1ccccc1C(F)(F)F`, the inhibition was -0.36%.
Regarding `Cn1c(=O)[nH]c(=O)c2c1nc(Br)n2Cc1ccc(Cl)cc1`, the inhibition was 8.01%.
The same measure for `CSc1nc2c(c(=O)[nH]c(=O)n2C)n1Cc1ccc(Cl)cc1`: 11.4%; for `O=C(O)CCC(=O)Nc1cccc(-c2nc3ccccc3o2)c1`: -9.77%.
Regarding `CCN(CC)S(=O)(=O)c1ccc2c(c1)c(=O)c(C(=O)N1CCN(c3ccccc3)CC1)cn2C`, the inhibition is 1.44%.
On to `CCN(CC)CCN1c2ccccc2Sc2ccc3ccccc3c21`, for which the inhibition was 10.6%.
With `CN(C)CCCN1c2ccccc2Sc2ccc3ccccc3c21`, the inhibition is 15.1%.
On to `OC(CNCC1(N2CCCCC2)CCCCC1)COc1ccc(Cl)cc1Cl` (centres undefined), for which the inhibition was 17.6%.
Take `COc1cc(C(C)=O)ccc1OCC(O)CNCC1(N2CCCCC2)CCCCC1` (centres undefined): the inhibition is 27.1%.
`O=C(NCC1CCCO1)c1cc(C(=O)C2CCCCC2)c[nH]1` (centres undefined): the inhibition was 4.74%.
For `CCCCCOC(=O)CSc1nc2c(c(=O)[nH]c(=O)n2C)n1Cc1ccc(Cl)cc1`, the inhibition is 1.35%.
For `O=C(CSc1ccc(-c2ccco2)nn1)Nc1ccc(F)cc1F` the value was 9.4%.
`COc1ccc(/C=C/C(=O)CCC(=O)O)cc1`: the inhibition was 2.46%.
For the compound `Cc1ccc(N2CC3=C(C2=O)C(c2ccccc2)NC(=O)N3C)cc1` (centres undefined), the inhibition is 6.8%.
With `CN1C(=O)NC(c2ccc(O)cc2)C2=C1CN(c1ccccc1)C2=O` (centres undefined), the inhibition was 10.4%.
In the case of `CSc1ccccc1NC(=S)Nc1cc(C)cc(C)c1`, the inhibition was 9.21%.
In the case of `COc1ccc(S(=O)(=O)N2CCOCC2)cc1NC(=O)Cc1ccccc1Cl`, the inhibition is 5.39%.
The same measure for `CCN(CC)c1ccc(CNc2ccc(Br)cn2)cc1`: 4.81%.
As to `CCN(CC)c1ccc(NC(=O)c2cncc(Br)c2)cc1`, the inhibition is 30.6%.
The same measure for `Nc1nc2cc(S(=O)(=O)NC3=NCCCCC3)ccc2s1`: 38.9%; for `O=S(=O)(Nc1nc2c(s1)CCCC2)c1ccc2ccccc2c1`: 8.29%; for `CCc1ccc(C(=O)OCC(=O)Nc2cccc(S(=O)(=O)NC3=NCCCCC3)c2)cc1`: 5.3%.
Take `O=S(=O)(NC1=NCCCCC1)c1ccc2ccccc2c1`: the inhibition was 2.56%.
Regarding `Cc1ccc(-c2cc(C(=O)N3CCCC3)c3ccccc3n2)s1`, the inhibition is 3.87%.
The same measure for `CCCCn1c(N)c(N(CCOC)C(=O)CSc2ccc([N+](=O)[O-])cc2)c(=O)[nH]c1=O`: 9.47%; for `CC1CC1C(=O)OCC(=O)NNC(=O)c1ccc([N+](=O)[O-])cc1` (centres undefined): 2.78%; for `Cc1ccc(-c2cc(C(=O)N/N=C/c3c(C)nn(-c4ccccc4)c3C)n[nH]2)s1`: 3.04%.
Regarding `CC(C)NC(=O)N(C)C[C@H]1Oc2ccc(NS(=O)(=O)c3cn(C)cn3)cc2C(=O)N([C@H](C)CO)C[C@@H]1C`, the inhibition was 12.3%.
As for `Cc1cc(Br)ccc1NCc1ccccn1`, the inhibition was 23.4%.
As to `O=C(CN1CCN(S(=O)(=O)c2ccc(Br)cc2)CC1)Nc1ccc(F)cc1F`, the inhibition was 7.71%.
Turning to `CC1(C)CC(=S)Nc2ccccc2S1`, the inhibition is 2.74%.
On to `CC1(C)CNc2cc([N+](=O)[O-])ccc2S1`, for which the inhibition is 9.53%.
For `CSc1ncccc1C(=O)NC1CCCc2c1cnn2-c1ccc(C)c(C)c1` (centres undefined), the inhibition was 3.32%.
`CCOc1cc(C=NN2CCCCCC2)ccc1O`: the inhibition is 30.4%.
As for `CCOc1cc(/C=N/N=C/c2ccc(O)c(OCC)c2)ccc1O`, the inhibition was 9.66%.
For the compound `CCOc1cc(/C=N/n2c(C)nc3sc(C)c(C)c3c2=O)ccc1O`, the inhibition was 10%.
Regarding `CCOc1cc(/C=N/n2cnnc2)cc(Br)c1O`, the inhibition was 14.1%.
As to `CN(C)c1nc(C(=O)O)nc(N2CCOCC2)n1`, the inhibition was 7.25%.
The same measure for `CN(C(=O)c1ccc(NC(=O)Cc2ccc(NC(=O)C3CCCN(C(=O)C4CCCCC4)C3)cc2)cc1)C1CCCC1` (centres undefined): 9%.
Take `O=C(Nc1cccc(NS(=O)(=O)c2ccc(S(=O)(=O)NC3CC3)cc2)c1)c1ccccn1`: the inhibition is 11.8%.
Consider `NC(=O)CSc1nnc(NC(=O)c2cccc(S(=O)(=O)N3CCCCC3)c2)s1`, for which the inhibition was 7.47%.
As for `Cc1c(Cl)cccc1NC(=S)NC1CCCC1`, the inhibition is 8.99%.
In the case of `c1csc(-c2csc(-c3cccs3)n2)c1`, the inhibition is 7.41%.
Regarding `CN(c1nc(-c2ccccc2)cs1)C1CCS(=O)(=O)C1` (centres undefined), the inhibition is 8.88%.
For `CN(C(=O)c1cccnc1)c1nc(-c2ccccc2)cs1`, the inhibition is 0.25%.
In the case of `c1ccc(-c2nc(-c3cccnc3)cs2)cc1`, the inhibition was 7.12%.
For `Cc1cc(O)ccc1Nc1nc(-c2cccnc2)cs1` the value was 28.4%; for `CN(C(=O)c1ccco1)c1nc(-c2ccccc2)cs1`, 8.31%; for `Nc1nc(-c2cccs2)cs1`, 18.1%.
As for `Oc1ccc(Nc2nc(-c3cccs3)cs2)cc1`, the inhibition is 19.4%.
On to `COc1cc(OC)c(C(=O)NCCCn2ccnc2)cc1OC`, for which the inhibition is 3.26%.
For `O=C(Nc1cccnc1)c1ccco1`, the inhibition is -3.68%.
On to `CC(=O)N(C)c1ccc(NC(=O)Cc2cccs2)cc1`, for which the inhibition was -7.79%.
In the case of `COC(=O)Cn1c2c(c3cc(C)ccc31)CCCC2NC(C)c1ccccc1` (centres undefined), the inhibition is 12.5%.
Consider `CCOc1ccc2nc(N3C(=O)C(O)=C(C(=O)c4ccco4)C3c3ccco3)sc2c1` (centres undefined), for which the inhibition was 10.3%.
As to `Cc1ccc2nc(N3C(=O)C(O)=C(C(=O)c4ccc(C)o4)C3c3ccco3)sc2c1` (centres undefined), the inhibition was 14.4%.
For the compound `CCN1CCN(C(c2cccnc2)c2c(NC(=O)c3ccco3)sc(C)c2C)CC1` (centres undefined), the inhibition is 3.07%.
Take `O=[N+]([O-])c1ccc(O)c(CNCc2ccccc2)c1`: the inhibition is 5.59%.
For `Oc1ccc(C=NC2CCCCC2)cc1` the value was -1.9%.
Take `Oc1c(C=Nc2ccccc2)sc2ccccc12`: the inhibition is 6.75%.
Take `Oc1ccc(N=Cc2ccc(OCc3ccccc3)cc2)cc1`: the inhibition is 9.78%.
Consider `CC1CCCC(C)N1/N=C/c1ccc(O)cc1` (centres undefined), for which the inhibition was 21.4%.
Regarding `Cc1ccc(C(C(=O)NC2CCCCC2)N(Cc2ccco2)C(=O)Cc2c[nH]c3ccccc23)o1` (centres undefined), the inhibition was 9.31%.
The same measure for `COc1cc(OC)cc(C(=O)NCCCN2CCOCC2)c1`: 5.65%; for `CCc1c(C)nc(SCC(=O)N2CCCCC2)[nH]c1=O`: 0.74%.
For `O=C1c2ccccc2C(=O)N1CCCCSc1nnc(-c2ccc(OC(F)F)cc2)o1` the value was -1.82%.
As to `CC(CNC(=O)Cn1ccc(N)nc1=O)c1ccccc1` (centres undefined), the inhibition was -5.59%.
The same measure for `COc1cc(/C=C2/C(=N)N3N=C(CC(=O)N4CCOCC4)SC3=NC2=O)ccc1OCc1ccccc1`: 11.5%.
As for `COc1cc(/C=C2/C(=N)N3C(=NC2=O)SN=C3S(C)(=O)=O)ccc1OS(=O)(=O)c1ccc(C)cc1`, the inhibition was 11.8%.
In the case of `Cc1ccc(/C=C2/C(=N)N3N=C(CC(=O)N4CCCC4)SC3=NC2=O)cc1`, the inhibition was 1.49%.
For `COc1ccc(/C=C2\C(=N)N3N=C(CC(=O)N4CCOCC4)SC3=NC2=O)cc1`, the inhibition is 5.52%.
For `CSc1ccc(/C=C2\C(=N)N3N=C(CC(=O)N4CCOCC4)SC3=NC2=O)cc1`, the inhibition was -13.1%.
The same measure for `CCN(CC)c1ccc(/C=C2\C(=N)N3N=C(CC(=O)N4CCOCC4)SC3=NC2=O)cc1`: 5.98%; for `COc1cc(/C=C2\C(=N)N3N=C(S(C)(=O)=O)SC3=NC2=O)ccc1OS(=O)(=O)c1ccc(C)cc1`: 23.8%; for `Cc1ccc(/C=C2\C(=N)N3N=C(CC(=O)N4CCCCC4)SC3=NC2=O)cc1`: 7.03%.
